Cycloheximide cs – counter-screen for Shiga toxin inhibitors: cycloheximide protein synthesis inhibition | cell reporter, cycloheximide protein synthesis inhibition counterscreen | max response, % | 300,000 tested, 12% active; in the data active means max response mostly above about 13%, no sharp cut-off; inactive means mostly below about 14%; further: read at 38.3 µM for the half of the compounds with a filed dose
Sm TGR block – inhibitors of Schistosoma mansoni thioredoxin glutathione reductase; 360,000 tested, 3% active; AID 485364; purified TGR, DTNB reduction, TNB absorbance 405 nm; Potency, µM (titrated, usually from 114 µM), usual class: inhibitors; Q962Y6; active means well fitted inhibition curve with a large enough effect; inconclusive means small, poorly fitted or top-dose-only effect; inactive means no such curve, though single readings can be large or run the other way; further: nearly all actives have a fitted effect of over 60% in size
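Kinetic colorimetric format: TGR-catalysed, NADPH-driven DTNB reduction monitored via TNB absorbance. Enzyme dispensed at 20 nM; compound exposure 15 min at room temperature before reaction start.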
Shiga inhibitor – inhibitors of Shiga toxin in Vero cells. inhibition, % at 38.7 µM. 290,000 tested, 9.2% active. Vero cells, Shiga toxin protein synthesis inhibition reporter; in the data active means inhibition mostly above about 28%, no sharp cut-off; inactive means mostly below about 43%
FMDV inh – foot and mouth disease virus antiviral activity; FMDV antiviral cell-based qHTS; Potency, µM (series often up to 57.9 µM), hits mostly inhibitors; 410,000 tested, 1.2% active; AID 1159524; calls by dose curve; tested in HEK293T cells; further: read-out not given here; nearly all actives have a fitted effect of over 45% in size
Each line names hits and unclear results; the compound was inactive in the other large screens. Only some compounds are listed: those with a hit (about 12% of all), similar ones and a draw of the others.

COc1ccc(-c2cc(=O)c3c(O)c(OC)c(O)cc3o2)cc1	Cycloheximide cs 37.3, Shiga inhibitor 45.5
COCC(C)NC(=O)c1cc2c(ccc3ccccc32)oc1=O (centres undefined)	Cycloheximide cs 24, Shiga inhibitor 22
COc1ccccc1OCC(=O)N/N=C1\CCc2ccccc21	Cycloheximide cs 38.1, Shiga inhibitor 92.3
CCNc1ncc2nc(-c3cn(C)c4ccccc34)c(=O)n(C[C@H]3CCCO3)c2n1	none (no result: Cycloheximide cs, Sm TGR block, Shiga inhibitor)
Brc1ccccc1-c1nnc(-c2cccnc2)o1	Cycloheximide cs 30, Shiga inhibitor 49
Cc1cccc(CC(=O)NCc2nc3cccnc3n2Cc2ccc(F)cc2)c1	none (no result: Cycloheximide cs, Shiga inhibitor)
CSc1ccc(/C=N/NC(=O)c2cccs2)cc1	Cycloheximide cs 52, Shiga inhibitor 66
COc1ccc(OC)c(CCNC(=O)c2nc(-c3ccc(Cl)cc3)n3c2CCCCC3)c1	FMDV inh inconclusive (no result: Cycloheximide cs, Shiga inhibitor)
COc1cc(CC2COC(=O)C2(O)Cc2ccc(O)c(OC)c2)ccc1O (centres undefined)	FMDV inh inconclusive
CSc1ccc(CC2C(=O)Nc3ccccc32)cc1 (centres undefined)	none (no result: Cycloheximide cs, Shiga inhibitor)
CN(C)CCN(C(=O)c1ccc(Br)s1)c1nc2cc3c(cc2s1)OCCO3	Cycloheximide cs 44.0, Shiga inhibitor 67.6
COc1cccc(CNC(=O)c2cnc(N3CCCCC3)c3ccccc23)c1	none (no result: Cycloheximide cs, Shiga inhibitor)
CSc1ncc(-c2ccccc2)cn1	Cycloheximide cs 47.3
COc1ccccc1CCNC(=O)C1(c2cccs2)CCOCC1	none (no result: Cycloheximide cs, Shiga inhibitor)
CC(CN1CCCC1)OC(=O)c1ccc(Cl)cc1 (centres undefined)	none
O=C(CCn1nc(-c2ccc(Cl)cc2)c2ccccc2c1=O)Nc1ccc(OC(F)(F)F)cc1	none (no result: Cycloheximide cs, Shiga inhibitor)
O=C(O)c1cccc(N2C(=O)c3cc([N+](=O)[O-])cc4cc([N+](=O)[O-])cc(c34)C2=O)c1	Sm TGR block 2µM, FMDV inh 35µM
COc1ccc2c(c1)CCc1c(C(=O)Nc3ccc(OC)cc3OC)noc1-2	none (no result: Cycloheximide cs, Shiga inhibitor)
Cc1nc(NC(=O)c2cnccn2)ccc1Br	Cycloheximide cs 42.9, Shiga inhibitor 106.9
c1ccc(-c2nnc(-c3ccco3)o2)cc1	Cycloheximide cs 43, Shiga inhibitor 115
Cc1ccccc1Oc1cc(-n2ncc(Cl)c(Cl)c2=O)ncn1	Cycloheximide cs 14, Sm TGR block 2µM, FMDV inh 4.5µM
CC(=O)c1cccc(NC(=O)c2ccc3c(c2)N(Cc2ccc(C)cc2)CCS3)c1	none (no result: Cycloheximide cs, Shiga inhibitor)
COc1cc(/C=N/NC(=O)c2csc3c2CCCC3)cc(OC)c1O	Shiga inhibitor 17
Cc1ccccc1C(=O)NNC(=O)c1ccc(F)cc1	Cycloheximide cs 19.6
CCOC(=O)c1ccc(NC(=O)Nc2c[nH]c(=O)[nH]c2=O)cc1	none (no result: Cycloheximide cs, Shiga inhibitor)
Cc1cccc(N2CCN(C(=O)CN3C(=O)NC(C)(C)C3=O)CC2)c1C	Cycloheximide cs 31, Shiga inhibitor 74
c1ncc(-c2ccoc2)c(NC2CC2)n1	none (no result: Cycloheximide cs, Sm TGR block, Shiga inhibitor)
CCCn1c2ccccc2c2cnn(CC(=O)NCCCN(Cc3ccccc3)C(C)C)c(=O)c21	none (no result: Cycloheximide cs, Shiga inhibitor)
C/C(=N\Nc1nncc2ccccc12)c1ccc(OCC(=O)N(C)C)cc1	Cycloheximide cs 44, Shiga inhibitor 138
CC1(C(=O)N/N=C/c2ccccc2)CC1(Cl)Cl (centres undefined)	Cycloheximide cs 26 (no result: Shiga inhibitor)
CC(C)Oc1ccc(NC(=O)c2ccncc2)cc1	Cycloheximide cs 19, Shiga inhibitor 63
O=C(Nc1cccc(Br)c1)c1ccc(OC2CSC2)cc1	Cycloheximide cs 43, Shiga inhibitor 147 (no result: FMDV inh)
CSc1nnc(CCNC(=O)/C=C/c2cccc(F)c2)n1-c1ccc(F)cc1	none (no result: Cycloheximide cs, Sm TGR block, Shiga inhibitor)
Cc1ccc(N2CC(NC(=O)c3ccc(Br)o3)CC2=O)cc1C (centres undefined)	none (no result: Cycloheximide cs, Shiga inhibitor)
Cn1ccc2cc(S(=O)(=O)N3CCN(S(=O)(=O)c4c(F)cccc4F)CC3)ccc21	none (no result: Sm TGR block, FMDV inh)
CCOC(=O)CS(=O)(=O)c1ccccc1	Sm TGR block inconclusive
O=C(CCN1CCOCC1)c1ccc2c(c1)OCCO2	Sm TGR block 1.6µM
O=C(Nc1ccc(NC(=O)C2CC2)nc1)c1ccco1	Cycloheximide cs 24.0, Shiga inhibitor 59.7
CCN(C(=O)COC(=O)/C(=C/c1ccccc1)n1nnnc1C)C1CCCCC1	FMDV inh 22µM (no result: Cycloheximide cs, Shiga inhibitor)
CSc1ccc(Cl)c(C(=O)NNC(=O)c2cccs2)c1	none (no result: Cycloheximide cs, Sm TGR block, Shiga inhibitor)
Cc1nnc(N2CCCC(C(=O)NCCc3ccc(Cl)cc3)C2)c2nn(-c3ccccc3)c(C)c12 (centres undefined)	none (no result: Cycloheximide cs, Shiga inhibitor)
COc1cccc(-c2nn(C)c3sc(C(=O)NCCc4cccc(C)c4)cc23)c1	none (no result: Cycloheximide cs, Shiga inhibitor)
CCOC(=O)c1c(-c2ccco2)csc1NC(=O)COC(=O)c1cnccn1	Sm TGR block 7.9µM (no result: Cycloheximide cs, Shiga inhibitor)
NC(=O)c1ccccc1OCC(=O)Nc1ccc(Cl)c(Cl)c1	Cycloheximide cs 39, Shiga inhibitor 71
COc1ccccc1C(=O)OCC(=O)Nc1ccccc1OC(F)F	none
COc1cc2oc(=O)cc(-c3ccc(-c4sccc4C=O)cc3)c2c(OC)c1OC	none (no result: Sm TGR block, FMDV inh)
O=C(N/N=C/c1cccc([N+](=O)[O-])c1)c1ccc(Br)cc1	none
O=C(/C=C/c1ccccc1)NC1CCS(=O)(=O)C1 (centres undefined)	none
Cc1ccccc1C(=O)N1c2ncnn2C2(CCCCC2)[C@@H]2CCCC[C@@H]21	FMDV inh inconclusive (no result: Cycloheximide cs, Shiga inhibitor)
